# Sfp PPTase inh – blocks B. subtilis Sfp PPTase activity. Q9F4F7. Biochemical Sfp PPTase activity, qHTS. Potency, µM, most hits filed as inhibitors. hit rate 3.5% among 310,000. AID 1490;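 further: the enzyme is Sfp with the accession as filed and its product quenches rhodamine fluorescence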
#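 With Hepes-Na pH 7.6 buffer containing 10 mM MgCl2, Sfp (15 nM) modified BHQ-2-YbbR (12.5 uM) using rhodamine-CoA (5 uM). Two reads 30 minutes apart at 525/598 nm yielded each well's rate.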
# rTrxR1 inhibitor – blocks rat thioredoxin reductase 1. O89049. recombinant rTrxR1, NADPH fluorescence consumption, selenite substrate. Potency, µM (doses to about 114 µM), usual class: inhibitors. hit rate 1% among 390,000. AID 588453; further: nearly all actives have a fitted effect of over 65% in size
#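 Rat TrxR1 (90 nM in the dispensed reagent) was pre-reduced with 400 uM NADPH for 5 min at room temperature, then incubated with compound for 15 min. After 400 uM selenite was added, NADPH fluorescence (Ex 340/Em 450 nm) was followed for 8 min.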
# VDR inh – vitamin D3 receptor (human) inhibition; Potency, µM, actives largely listed as inhibitors; VDR-SRC2-3 peptide fluorescence polarization, 2 h; AID 504847; hit rate 0.93% among 400,000; P11473
# Target sequence (P11473 whole entry, looked up): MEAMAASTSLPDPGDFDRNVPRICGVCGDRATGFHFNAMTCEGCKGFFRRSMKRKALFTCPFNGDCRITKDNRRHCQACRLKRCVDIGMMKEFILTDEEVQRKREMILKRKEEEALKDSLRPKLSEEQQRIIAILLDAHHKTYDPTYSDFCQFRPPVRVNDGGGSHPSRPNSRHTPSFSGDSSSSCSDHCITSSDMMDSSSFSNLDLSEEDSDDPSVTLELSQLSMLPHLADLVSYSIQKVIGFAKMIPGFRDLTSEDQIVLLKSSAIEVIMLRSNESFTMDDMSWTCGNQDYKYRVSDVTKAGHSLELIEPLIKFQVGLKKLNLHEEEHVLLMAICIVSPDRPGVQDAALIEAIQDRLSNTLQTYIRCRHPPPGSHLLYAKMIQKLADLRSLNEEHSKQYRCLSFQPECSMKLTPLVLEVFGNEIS
#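 Fluorescence polarization assay of small-molecule disruption of VDR binding to coregulator peptide SRC2-3. Compounds and controls pin-transferred, then read after 2 h incubation at ambient room temperature.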
# KAT2A inh – GCN5L2 (KAT2A) acetyltransferase inhibition. Q92830. GCN5L2 HAT assay, ThioGlo1 CoA-SH fluorescence. Potency, µM (doses to about 58.9 µM), usual class: inhibitors. hit rate 0.21% among 390,000. AID 504327
#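 Titration-based screen in which CoA formation is detected via maleimide probe ThioGlo1 (50uM) turning fluorescent on thiol reaction; substrates H3(1-25) 75uM and acetyl-CoA 70uM, GCN5L2 20nM, 20 min incubation at room temperature.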
# TrxR1 substrate – rat thioredoxin reductase 1 substrate activity; AID 588456; purified TrxR1 substrate turnover, NADPH consumption readout; hit rate 0.01% among 390,000; O89049; Potency, µM (series often up to 114 µM); further: nearly all actives have a fitted effect of over 50% in size
#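 Rat TrxR1, dispensed at 90 nM, was prereduced with 400 uM NADPH (final) for 5 min at ~22 deg C, then incubated with compound 15 min before 400 uM selenite. A first-read NADPH fluorescence drop versus no-compound background flagged substrates.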
# GLS inh – glutaminase GLS (human) inhibition. hit rate 0.21% among 410,000. O94925. GLS enzymatic activity, qHTS titration. Potency, µM (top dose mostly 45.5 µM), usual class: inhibitors
#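 Read-out is an Amplex red fluorescence increase coupled through glutamate oxidase and HRP, measured before and after 30 min room-temperature incubation. hKGA is in 45 mM KH2PO4 (pH 8.2) with 0.02% Tween-20; glutamine added as 1mM solution.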
# Numbers stand for hits; - = inactive; ? = inconclusive; . = no result shown; ! = not confirmed by another sample. Shown are actives, neighbours in structure and some others; about 3.8% of the full set was active somewhere. The call rests on the fitted dose curve; in most records, active means well fitted curve in the direction sought with a large enough effect; inconclusive means small, poorly fitted or top-dose-only effect, or another doubt; inactive means no such curve, though single readings can be large; an effect the other way counts as inactive or inconclusive.
SMILES,Sfp PPTase inh,rTrxR1 inhibitor,VDR inh,KAT2A inh,TrxR1 substrate,GLS inh
CNCC(C)c1ccccc1 (configuration not stated),-,-,-,-,-,-
C=CCn1c(O)c(N=Nc2c(C)n(C)n(-c3ccccc3)c2=O)c(=O)[nH]c1=S,20µM,-,?,-,-,-
O=Cc1cn(Cc2c(F)cccc2Cl)c2ccccc12,50µM,-,-,-,-,-
CC(=O)c1ccc2c(c1)C1C(Cl)C(Sc3ccccc3[N+](=O)[O-])CC1C(C(=O)O)N2 (configuration not stated),56µM,?,-,-,-,-
C=CCN1C(=O)NC(=O)/C(=C\c2ccc(-c3ccccc3[N+](=O)[O-])o2)C1=O,25µM,-,18µM,-,-,18µM
Fc1ccc(CNCCc2c[nH]c3ccccc23)cc1,-,-,-,-,-,-
CCCN1CCC[C@@H](c2cccc(C#N)c2)C1,.,-,.,.,.,.
Fc1ccccc1CCNCc1cccc(Cl)c1Cl,-,-,-,?,-,-
N[C@@H](Cn1oc(=O)[nH]c1=O)C(=O)O,45µM,-,-,-,-,-
O=C1NC(=O)N(c2ccccc2)C(=O)/C1=C/c1ccoc1,?,?,-,-,-,?
COc1ccc2c(c1)C1OCCNC1CC2 (configuration not stated),.,.,.,.,.,-
COCCN1C(=O)NC(=O)/C(=C\c2ccc(F)cc2)C1=O,?,-,-,-,-,-
Cc1ccc2c(c1)C(Cc1nc3ccccc3c(=O)n1-c1ccc(Br)cc1)C(=O)N2 (configuration not stated),.,-,-,-,-,-
O=C1NC(=O)N(c2ccc3c(c2)OCO3)C(=O)/C1=C/c1ccc(N2CCCCC2)o1,-,?,-,-,-,-
COC(=O)CSc1nc2sc3c(c2c(=O)n1C1CCCCC1)CCN(C)C3,56µM,.,.,-,.,.
CC(O)(CS(=O)(=O)c1ccccc1)C(=O)Nc1ccc(C(F)(F)F)cc1 (configuration not stated),-,-,-,-,-,-
CN1C(=O)C(=Cc2ccccc2OCc2ccc(C(=O)O)cc2)C(=O)N(C)C1=O,-,?,?,-,-,-
Cc1c(Cl)c(=O)oc2cc(OP(=O)(OCCCl)OCCCl)ccc12,-,.,-,-,.,-
COc1ccc(C(=O)O)cc1OC,-,-,-,-,-,-
Cc1cccc(N=Cc2c(O)n(C)c(=O)n(C)c2=O)c1,-,-,-,-,-,-
Cc1ccc(N2C(=O)NC(=O)/C(=C\c3ccsc3)C2=O)cc1C,50µM,.,.,-,.,.
Cc1cccc(N2C(=O)NC(=O)/C(=C/c3ccc(-c4ccc(C(=O)O)c(Cl)c4)o3)C2=O)c1,45µM,.,.,-,.,.
COc1ccc(N2C(=O)NC(=O)/C(=C\c3cn(C)c4ccccc34)C2=O)cc1,-,?,-,-,-,-
C[N+]1(C)CCc2cc3c(cc2C1C1OC(=O)c2c1ccc1c2OCO1)OCO3 (configuration not stated),-,-,-,-,.,.
O=C1NC(=O)N(c2ccc(Cl)cc2)C(=O)/C1=C/c1coc2ccc(O)cc2c1=O,45µM,?,?,-,-,-
SMILES,Sfp PPTase inh,rTrxR1 inhibitor,VDR inh,KAT2A inh,TrxR1 substrate,GLS inh
COc1cccc(N2C(=O)NC(=O)/C(=C/c3ccc([N+](=O)[O-])s3)C2=O)c1,25µM,?,?,-,-,?
CCOc1c(Cl)cc(CNCCc2c[nH]c3ccccc23)cc1OC,56µM,-,-,-,-,-
CC(C)CN(C(=O)CN1CC=C(c2ccccc2)CC1)c1c(N)n(CC(C)C)c(=O)[nH]c1=O,-,-,-,-,-,?
CCCCC/C=C\C/C=C\C/C=C\C/C=C\CCCC(=O)NCCCl,32µM,.,-,-,.,.
CN(C)c1ccc(/C=C2\C(=O)NC(=O)N(CCc3ccc(F)cc3)C2=O)cc1,-,?,40µM,-,-,-
CCOP(=S)(OCC)Oc1cc(C)oc(=O)c1Cl,8.9µM,-,28µM,?,-,-
CN(N=O)c1ccc(O)c(O)c1,.,0.95µM,35µM,4.5µM,-,.
O=C(O)c1cc[c]([Hg][Cl])cc1,.,0.35µM,10µM,0.25µM,-,?
O=C1NC(=S)N(c2ccc(Br)cc2)C(=O)/C1=C/N1CCN(C(=O)c2ccco2)CC1,-,-,?,-,-,?
CC1(C)C(O)CC(O)[C@]2(C)C1CC(O)[C@]1(C)C2CC[C@@]2(C)C(c3ccoc3)CC3OC312 (some centres not stated),-,.,-,-,.,.
CCN1CCN(c2nc3ccccc3s2)CC1,-,-,-,-,-,-
CN1C2CNC(=O)CC1C1CCC2C1 (configuration not stated),.,.,.,.,.,-
CN1C(=O)C(=Cc2ccc(OCC(=O)Nc3ccccc3)cc2)C(=O)N(C)C1=O,50µM,?,?,-,-,-
O=C1NC(=S)NC(=O)C1=Cc1ccc2c(c1)CCN2CCCCl,16µM,28µM,?,-,-,10µM
CC(C)c1ccc(-n2c(O)c(C=NCCN3CCNCC3)c(=O)[nH]c2=S)cc1,-,-,-,-,-,-
Fc1ccccc1CNCCc1ccc2c(c1)OCO2,-,-,-,-,-,-
CC(C)(C)P(=O)(N1CCOCC1)N1CCOCC1,-,-,-,-,-,-
COCCNC(=O)CN1C(=O)CN=C(c2ccccc2)c2ccccc21,-,-,-,-,-,?
O=C1NC(=O)N(Cc2ccco2)C(=O)/C1=C/c1ccc(-c2cccc([N+](=O)[O-])c2)o1,20µM,40µM,14µM,20µM,-,-
Cc1cc(=O)oc2cc3c(cc12)CCCN3,-,?,-,22µM,-,?
CCCCC/C=C\C/C=C\C/C=C\C/C=C\CCCC(=O)NCc1ccc(O)c(OC)c1,-,.,45µM,-,.,.
CC(=O)N1N=C(c2cccnc2)OC1c1ccccc1Cl (configuration not stated),-,-,-,-,-,-
CN1C(=O)C(=Cc2ccccc2OCc2ccccc2Cl)C(=O)N(C)C1=O,50µM,?,?,-,-,?
CCCCC/C=C\C/C=C\C/C=C\C/C=C\CCCC(=O)O,63µM!,.,7.9µM!,22µM!,.,.
CC(=O)N1CC(=O)Nc2ccc(C)cc2C1c1ccccc1 (configuration not stated),-,-,-,-,-,-
SMILES,Sfp PPTase inh,rTrxR1 inhibitor,VDR inh,KAT2A inh,TrxR1 substrate,GLS inh
COc1c(O)c2c(=O)cc(OC)c3c4c(OC)cc(=O)c5c(O)c(OC)c(C[C@@H](C)OC(=O)c6ccccc6)c(c(c1C[C@@H](C)OC(=O)Oc1ccc(O)cc1)c23)c54,-,.,50µM,-,.,.
CN1C(=O)C(=Cc2ccccc2OCCOc2ccc([N+](=O)[O-])cc2)C(=O)N(C)C1=O,71µM,?,?,?,-,-
Cc1ccc(N2C(=O)NC(=O)/C(=C\c3ccc([N+](=O)[O-])o3)C2=O)cc1,?,.,.,-,.,.
CCCCC/C=C\C/C=C\C/C=C\CCCCC(=O)NCCO,-,.,-,.,.,.
C/C(=N\Nc1cccc2ccccc12)c1c(O)n(Cc2ccccc2)c(=O)[nH]c1=O,?,45µM,-,-,-,-
Nc1ccc2cc(Br)ccc2c1,-,-,-,-,-,-
